Results reported in PubChem BioAssay (NCI).
The panel holds about 79,000 compounds, 15% with a hit somewhere; the sample as a whole holds those more often. Cut-off read from the data, not from the text of the source: active = growth inhibition above about 70%; inactive = the rest.

Experiments:
[1] = NCI Yeast Anticancer Drug Screen. Data for the rad50 strain (AID 155);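 note: 0% = growth of vehicle-only cultures of the same strain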; conditions: S. cerevisiae rad50 strain growth inhibition; at 50.0 µM; hits give high values
Outline: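 Relative growth inhibition (compound vs vehicle) was measured in yeast with a defined repair-gene alteration.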

[2] = NCI Yeast Anticancer Drug Screen. Data for the mec2-1 strain (AID 157); conditions: S. cerevisiae mec2-1 strain, at 50.0 µM, hits give high values
Outline: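 Each compound was tested on mec2-1 yeast, a strain altered in DNA damage repair or cell cycle control. Growth inhibition is reported relative to vehicle.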

[3] = NCI Yeast Anticancer Drug Screen. Data for the sgs1 mgt1 strain (AID 161);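 note: 0% = growth of cultures given vehicle only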; conditions: S. cerevisiae sgs1 mgt1 strain, at 50.0 µM, hits give high values
Outline: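 Test agents were incubated with a DNA-repair-mutant yeast strain. Growth was then read and compared against vehicle-treated controls.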

[4] = NCI Yeast Anticancer Drug Screen. Data for the cln2 rad14 strain (AID 165);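 note: 0% = growth equal to vehicle treated cultures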; conditions: S. cerevisiae cln2 rad14 strain, at 50.0 µM, hits give high values
Outline: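 Test compounds were added to cln2 rad14 yeast cultures; inhibition of growth was then determined by comparison with vehicle treatment.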

[5] = NCI Yeast Anticancer Drug Screen. Data for the bub3 strain (AID 167); conditions: S. cerevisiae bub3 mutant strain, at 50.0 µM, hits give high values
Outline: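 Screening used yeast with an engineered genetic alteration affecting cell cycle control. Compound-exposed cultures were compared with vehicle cultures, and reduced growth was taken as inhibition.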

[6] = NCI Yeast Anticancer Drug Screen. Data for the mlh1 rad18 strain (AID 175); conditions: S. cerevisiae mlh1 rad18 strain growth inhibition; at 50.0 µM; hits give high values
Outline: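 Inhibition values reflect reduced growth of mutant yeast versus vehicle-treated controls following compound exposure; the mutations affect DNA damage repair.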

Measured: growth inhibition

CC(=O)OC1C(=O)OCC23CCC(C)=CC2OC2CC(OC(=O)/C=C/C=C/C(=O)OCCC1C)C3(C)C21CO1 (stereo not drawn)
inactive: [1] -35.5% | [2] -4.45% | [3] -31.3% | [4] -4.4% | [5] -22.6% | [6] -19.6%

COC(=O)C([O][Ge]([CH3])([CH3])[CH3])c1ccccc1 (stereo not drawn)
inactive: [1] 8.75% | [2] -15.1% | [3] -1.5% | [4] 21.2% | [5] -12.9% | [6] -12.7%

COC(=O)c1ccc(OC)cc1O
inactive: [1] 1.5% | [2] 1.8% | [3] -13.4% | [4] -19.9% | [5] 3.2% | [6] -2%

Cc1ccc(CC(=O)N(C)C)c([N+](=O)[O-])c1
inactive: [1] -9.5% | [2] -7.15% | [3] -1% | [4] 0.95% | [5] -8.45% | [6] -25.1%

O=C(/C=C/c1ccccc1)Oc1ccccc1
inactive: [1] 3.45% | [2] 5.55% | [3] 1.5% | [4] -19.9% | [5] 23.8% | [6] -4.85%

C=C(CC(=O)OCC)C(=O)OCC
inactive: [1] 15.4% | [2] 4.6% | [3] 18.4% | [4] 1.95% | [5] 1.25% | [6] 13.8%

COc1ccc(C(O)S(=O)(=O)O)cc1 (stereo not drawn)
inactive: [1] -1.1% | [2] -13.9% | [3] -9.9% | [4] -6.75% | [5] -22.1% | [6] 1.2%

BrC1C2CC/C=C\CCC12 (stereo not drawn)
inactive: [1] 43.9% | [2] 22.7% | [3] 10.9% | [4] 11.6% | [5] 18% | [6] 13.9%

CN(C)CCC(C(N)=O)c1ccccc1 (stereo not drawn)
inactive: [1] 36.1% | [2] -1.7% | [3] -3.7% | [4] 38.9% | [5] -5.85% | [6] 18.1%

O=C(O)c1cc(/C=C/c2cc(O)ccc2O)ccc1O
inactive: [1] -14.7% | [2] -21.8% | [3] -24.8% | [4] -2.05% | [5] -33.4% | [6] -39.6%

COC(=O)O[C@H]1CC[C@@]2(C)C(=CC[C@H]3[C@@H]4CC[C@H]([C@H](C)CCCC(C)C)[C@@]4(C)CC[C@@H]32)C1
inactive: [1] -21.6% | [2] -29.8% | [3] -5.6% | [4] 6.75% | [5] -11.8% | [6] -5.3%

C1CC2N=NC1C21CC1.[Cl][Cu][Cl]
inactive: [1] 1.2% | [2] 1.7% | [3] -3.75% | [4] -8.15% | [5] 8.7% | [6] -10%

CCCCNS(=O)(=O)c1ccc(C)cc1
inactive: [1] -24.6% | [2] -26.4% | [3] -23% | [4] -42.7% | [5] -22% | [6] -21.3%

CC1(C)Cc2c(oc3ncnc(N)c23)CS1
inactive: [1] -10.3% | [2] -14.1% | [3] -8.8% | [4] -4.75% | [5] -4.65% | [6] 9.2%

OCC(O)c1ccccn1 (stereo not drawn)
inactive: [1] 5.5% | [2] -18.8% | [3] 6.65% | [4] -1.45% | [5] 2.55% | [6] 6.2%

CCCN(CCC)C(=O)c1c(Cl)c2cccnc2n2c(C)cnc12
inactive: [1] 5.35% | [2] 19.7% | [3] 26.6% | [4] 18.7% | [5] 15.1% | [6] 31.3%

CCOC(=O)c1ccc(N=Cc2ccc(N(CCC#N)S(=O)(=O)c3ccccc3)cc2C)cc1
inactive: [1] -3.9% | [2] 15.1% | [3] -20% | [4] 6.95% | [5] 2.95% | [6] -3.95%

O=C(c1ccccc1)c1ccc2ccccc2c1C(=O)O
inactive: [1] -8.25% | [2] 9.6% | [3] 4.85% | [4] -69.3% | [5] -5.65% | [6] -17%

Cn1c(Cl)cn2c3nc4ccccc4nc3c(=O)c(C#N)c12
inactive: [1] 6.1% | [2] -29.2% | [3] -52.1% | [4] 1.3% | [5] -18.1% | [6] -4%

CCC1CCC(C(C)(C)C)C(=O)C1 (stereo not drawn)
inactive: [1] 6.45% | [2] 1.75% | [3] 2.55% | [4] -11.3% | [5] 3.7% | [6] -4%

Cc1ccc(OCCNCCO)cc1
inactive: [1] 23.3% | [2] -11.4% | [3] 6.3% | [4] 10.4% | [5] -1.2% | [6] 18.2%

O=C(CC(=O)C(F)(F)F)c1ccc2c(c1)Cc1ccccc1-2
inactive: [1] -10.2% | [2] 28.9% | [3] 3.75% | [4] 14.9% | [5] -2.7% | [6] 23.6%

CCCCC(C)NC(=O)c1ccccc1 (stereo not drawn)
inactive: [1] 4.3% | [2] 11.3% | [3] -23.8% | [4] -52.5% | [5] -3.8% | [6] 2%

CC(=O)[C@H]1CC[C@H]2[C@@H]3CC[C@H]4C[C@@H](OC(c5ccccc5)(c5ccccc5)c5ccccc5)CC[C@]4(C)[C@H]3CC[C@]12C
inactive: [1] -3.55% | [2] 11.8% | [3] 0.95% | [4] -3.95% | [5] -5.5% | [6] -17.6%

c1ccc(Oc2ccccc2-c2ccccc2)cc1
inactive: [1] 6.1% | [2] -26.1% | [3] -0.7% | [4] -0.65% | [5] -23.1% | [6] 15.9%

O=C(O)c1cc(=O)c2cc(Cl)ccc2[nH]1
inactive: [1] -15.5% | [2] -12.2% | [3] -17.1% | [4] -19% | [5] -9.9% | [6] -1.55%

O=C(O)CCCN1CCCCC1
inactive: [1] -22.1% | [2] -32.4% | [3] -30.2% | [4] -4.7% | [5] -63.9% | [6] 8.8%

NC(Cc1cnc[nH]1)C(=O)NCC(=O)O (stereo not drawn)
inactive: [1] -11.4% | [2] -6.2% | [3] -11.8% | [4] -10.2% | [5] 4.3% | [6] -8.95%

COC1Cc2c(C)c(OC(C)=O)c3cccnc3c2O1 (stereo not drawn)
inactive: [1] 18.6% | [2] -17.4% | [3] 10.8% | [4] 18.6% | [5] 4.25% | [6] 5.65%

Cc1ccc(-c2n[nH]c(CC#N)n2)cc1
inactive: [1] 5.55% | [2] 1.6% | [3] -4.6% | [4] -12.7% | [5] -1.55% | [6] 18.7%

CC(C)(CCCOc1ccccc1)NC(=O)c1ccccc1
inactive: [1] 17.2% | [2] -1.15% | [3] -3.5% | [4] 15.5% | [5] 15.3% | [6] 6.15%

O=c1[nH]c(-c2ccc(Cl)cc2)cs1
inactive: [1] -1.25% | [2] -14.8% | [3] -7% | [4] -5.65% | [5] -19.9% | [6] -16.1%

N#CCCc1c(O)ccc2ccccc12
inactive: [1] 38.6% | [2] 0.6% | [3] 10.1% | [4] -59.9% | [5] 10.5% | [6] 11.6%

O=c1oc2ccccc2c(O)c1C(c1cc(OCc2ccccc2)cc(OCc2ccccc2)c1)c1c(O)c2ccccc2oc1=O
inactive: [1] -12.1% | [2] -2.85% | [3] -2.1% | [4] -19.4% | [5] -11.7% | [6] -16.6%

CCSc1[nH]c2nc[nH]c(=O)c2c1C#N
inactive: [1] -8.1% | [2] 21.2% | [3] -32.5% | [4] -17.8% | [5] 0.45% | [6] -8.4%

CCOC1=C([N+](=O)[O-])C(c2ccccc2)NC1=O (stereo not drawn)
inactive: [1] 10.8% | [2] -0.6% | [3] -3% | [4] 15.1% | [5] -35.3% | [6] 11.7%

CNCC(OCCc1ccccc1)c1ccc(O)c(O)c1 (stereo not drawn)
inactive: [1] 5.85% | [2] -1.9% | [3] 36% | [4] -0.95% | [5] -12.6% | [6] 21.4%

CC1(C)CC(C(N)=O)C(=O)O1 (stereo not drawn)
inactive: [1] -17.4% | [2] -4.15% | [3] -21.6% | [4] -25.9% | [5] 5.1% | [6] -2.4%
